Data taken from PubChem BioAssay (NCI).
About 79,000 compounds went through this panel and 15% of them were active in at least one assay; those are over-represented in the sample as a whole. Active and inactive are the calls of the source. Rule as the data show it: active = growth inhibition above about 70%; inactive = the rest.

Experiments:
[1] = NCI Yeast Anticancer Drug Screen. Data for the rad50 strain (AID 155);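 also: 0% = growth of vehicle-only cultures of the same strain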; details: S. cerevisiae rad50 strain growth inhibition; at 50.0 µM; hits give high values
Summary of the method: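 Compounds were tested on a yeast strain with an engineered DNA damage repair alteration; the reported value is growth inhibition normalised to vehicle treatment.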

[2] = NCI Yeast Anticancer Drug Screen. Data for the mec2-1 strain (AID 157); details: S. cerevisiae mec2-1 strain, at 50.0 µM, hits give high values
Summary of the method: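 Each compound was tested on mec2-1 yeast, a strain altered in DNA damage repair or cell cycle control. Growth inhibition is reported relative to vehicle.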

[3] = NCI Yeast Anticancer Drug Screen. Data for the sgs1 mgt1 strain (AID 161);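 also: 0% = growth of cultures given vehicle only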; details: S. cerevisiae sgs1 mgt1 strain, at 50.0 µM, hits give high values
Summary of the method: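 Read-out: growth inhibition vs vehicle controls. Cells: mutant yeast strain deficient in DNA damage repair.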

[4] = NCI Yeast Anticancer Drug Screen. Data for the cln2 rad14 strain (AID 165);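 also: 0% = growth equal to vehicle treated cultures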; details: S. cerevisiae cln2 rad14 strain, at 50.0 µM, hits give high values
Summary of the method: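 Test compounds were added to cln2 rad14 yeast cultures; inhibition of growth was then determined by comparison with vehicle treatment.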

[5] = NCI Yeast Anticancer Drug Screen. Data for the bub3 strain (AID 167); details: S. cerevisiae bub3 mutant strain, at 50.0 µM, hits give high values
Summary of the method: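 Growth of a checkpoint-deficient yeast mutant is measured after compound exposure. Values represent inhibition relative to vehicle.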

[6] = NCI Yeast Anticancer Drug Screen. Data for the mlh1 rad18 strain (AID 175); details: S. cerevisiae mlh1 rad18 strain growth inhibition; at 50.0 µM; hits give high values
Summary of the method: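 Inhibition values reflect reduced growth of mutant yeast versus vehicle-treated controls following compound exposure; the mutations affect DNA damage repair.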

Measured: growth inhibition

O=C1CC(=O)c2cccc3cccc1c23
inactive: [1] 42.8% | [2] 22.7% | [3] 44.4% | [4] 7.35% | [5] 47.9% | [6] 27.1%

C=C1C(=O)O[C@H]2/C=C(/C)C3=CC(=O)[C@@](C)(C[C@@H](OC(=O)/C(C)=C\C)C12)O3 (stereo partly specified)
active: [1] 73.5% | [2] 80.8% | [3] 81.2% | [5] 77.9% | [6] 75.8%
inactive: [4] 64.8%

N#Cc1ccc(-n2cccc2)cc1
inactive: [1] -1.8% | [2] -1.6% | [3] 7.35% | [4] -26.8% | [5] -6.2% | [6] -4.5%

CCOC(=O)/C(O)=C/c1nc2ccccc2nc1C
inactive: [1] 18.8% | [2] 5.65% | [3] 8.9% | [4] -6% | [5] -17.3% | [6] 14.7%

Cc1nc2ccc(Cl)cc2c2c1CCS2
inactive: [1] -19.1% | [2] -17.3% | [3] -2.8% | [4] -18.1% | [5] -23.1% | [6] -51.4%

CNc1ccc(C(=O)O)cc1C
inactive: [1] 1.25% | [2] 12.6% | [3] 9.8% | [4] -15.8% | [5] -56.4% | [6] 0.4%

C=CCNC(=S)N(Cc1ccccc1)Cc1ccccc1
active: [1] 86.2% | [2] 80% | [3] 91.9% | [4] 82.9% | [5] 88.7% | [6] 86.5%

COc1ccc(C(CC(=O)c2ccccc2)SCCN2CCOCC2)cc1 (stereo unspecified)
inactive: [1] 4.25% | [2] 0.85% | [3] 5.2% | [4] -43.6% | [5] 53.5% | [6] 3.6%

COc1ccc2c(C)cc(N/N=C(\C)C=O)nc2c1
inactive: [1] 19.9% | [2] 19.4% | [3] 18.8% | [4] 11.9% | [5] 10.8% | [6] -9.45%

O=C(Cc1ccccc1)NN1C(=O)C(Cl)C1c1ccc(O)cc1 (stereo unspecified)
inactive: [1] -27.9% | [2] -16.4% | [3] -11.2% | [4] 3.7% | [5] -29.4% | [6] 3.4%

CCCCCC(CCCCC)c1ccccn1
inactive: [1] -14.3% | [2] -11.4% | [3] 3.95% | [4] 22.4% | [5] 26.9% | [6] 4.1%

Cn1c2ccccc2c(=S)c2cc(NC(=O)CCCCC(=O)Nc3ccc4c(c3)c(=S)c3ccccc3n4C)ccc21
inactive: [1] 32.2% | [2] 22.9% | [3] 22.4% | [4] 23.5% | [5] -4.1% | [6] 23.9%

CN(C)CCCOc1ccc(/C=C2/CCC/C(=C/c3ccc(OCCCN(C)C)cc3)C2=O)cc1
inactive: [1] 22.6% | [2] 14.8% | [3] 19.8% | [4] 26.1% | [5] 18.7% | [6] 3.35%

Cc1nc2c(sc3ccccc3n2C)c2nc3c(sc4ccccc4n3C)c(C)c12
inactive: [1] -3.95% | [2] -4.2% | [3] 1.45% | [4] -24.4% | [5] -2.6% | [6] 15.1%

O=C(Nc1ccc(Cl)cc1)OCC#CCOC(=O)Nc1ccc(Cl)cc1
inactive: [1] 5.8% | [2] -2.75% | [3] -6.3% | [4] -2.05% | [5] -0.35% | [6] 2.1%

CCOC(=O)C(C#N)(Cc1c(-c2ccccc2)[nH]c2ccccc12)NC(C)=O (stereo unspecified)
inactive: [1] -4.25% | [2] 0.75% | [3] 4.85% | [4] -14.6% | [5] 7.9% | [6] 6.15%

CCC(O)CN(C)C (stereo unspecified)
inactive: [1] 8% | [2] -4.6% | [3] 6.65% | [4] -13.4% | [5] 0.85% | [6] 3.45%

Cc1csc2nc(-c3ccccc3)[nH]c(=S)c12
inactive: [1] 5.5% | [2] 6.4% | [3] 10.9% | [4] -22.8% | [5] -4.8% | [6] 6.75%

COc1ccc(S(=O)(=O)N(CC(=O)O)c2ccccc2)cc1
inactive: [1] -19.3% | [2] -6% | [3] -4.35% | [4] -6.15% | [5] -7.75% | [6] -0.7%

CCCC(=O)OCc1ccccc1
inactive: [1] 14.4% | [2] 11.9% | [3] -6.9% | [4] -15.8% | [5] -5.15% | [6] -7.85%

CCOC(=O)c1ccc(Nc2cnc3ccc(C(F)(F)F)cc3n2)cc1
inactive: [1] 14.4% | [2] -2.35% | [3] 24.9% | [4] 14.9% | [5] 30.9% | [6] -32.8%

O=[N+]([O-])c1ccc(Sc2ccc([N+](=O)[O-])cc2)cc1
inactive: [1] 2.35% | [2] 1.45% | [3] 8% | [4] 22.6% | [5] -0.1% | [6] 11.3%

CC1(C#N)CC/C(=C\c2ccc3c(c2)OCO3)C(=O)C1 (stereo unspecified)
inactive: [1] 0.3% | [2] 16.9% | [3] 4.75% | [4] -1.1% | [5] -6.7% | [6] -4.6%

O=[N+]([O-])c1ccccc1N=N/C(Cc1ccccc1)=N\Nc1ccccc1
inactive: [1] 10.8% | [2] 19.9% | [3] -8.25% | [4] 11.6% | [5] -12.6% | [6] -17.8%

Cc1ccc(Nc2nc3ccccc3nc2NS(=O)(=O)c2ccc(N)cc2)cc1
inactive: [1] 20.2% | [2] 11.8% | [3] 13.3% | [4] 5.85% | [5] 7.45% | [6] -4.2%

CCn1nc(C(=O)O)c(=O)c2cc3c(cc21)OCO3
inactive: [1] 8.1% | [2] 7.2% | [3] -9.85% | [4] -15.7% | [5] -3.9% | [6] 7.4%

CCC1(CCC(C)C)C(=O)NC(=Nc2ccccc2)N(c2ccccc2)C1=O (stereo unspecified)
inactive: [1] 18.7% | [2] 7.95% | [3] -0.65% | [4] 1.55% | [5] 4.45% | [6] 10.1%

Cc1ccc(C)c(NC(=O)/C=N/O)c1
inactive: [1] 1% | [2] -5.95% | [3] 18.5% | [4] 12.4% | [5] 2.3% | [6] 1%

CC(=O)OC1CCC2(C)C(CCC3(C)C2CC=C2C4CC(C)(C)CCC4(C)CCC23C)C1(C)C (stereo unspecified)
inactive: [1] 5.85% | [2] -1% | [3] -8.8% | [4] -1.6% | [5] 6.05% | [6] -5.3%

N#Cc1nc(NC(=O)c2ccccc2C(=O)O)c(C#N)[nH]1
inactive: [1] 1.5% | [2] 14.1% | [3] -20.8% | [4] 4.95% | [5] -8.85% | [6] -29.3%

NC1=Nc2ccccc2Sc2nncn21
inactive: [1] -18.2% | [2] -43.9% | [3] -10.7% | [4] -10.6% | [5] 0.1% | [6] -4.35%

COC(=O)c1cc(C)nc(Cl)c1C(=O)O
inactive: [1] 1.55% | [2] 4.95% | [3] -2.2% | [4] 0% | [5] -2.05% | [6] -5.9%

CC(=O)SSC12CC3CC(CC(C3)C1)C2
inactive: [1] -24.6% | [2] -17.4% | [3] -4.75% | [4] -48.9% | [5] 0.55% | [6] -7.7%

CCC(C)C(N)C1=NC(C(=O)NC(CC(C)C)C(=O)NC(CCC(=O)O)C(=O)NC(C(=O)NC2CCCCNC(=O)C(CC(N)=O)NC(=O)C(CC(=O)O)NC(=O)C(Cc3cnc[nH]3)NC(=O)C(Cc3ccccc3)NC(=O)C(C(C)CC)NC(=O)C(CCCN)NC2=O)C(C)CC)CS1 (stereo unspecified)
inactive: [1] 12.9% | [2] -24.9% | [3] 0.2% | [4] 25.6% | [5] -15.2% | [6] -7.3%

O=C1Nc2n[nH]c(=S)n2NC12c1ccccc1-c1ccccc12
inactive: [1] -45.8% | [2] -14.2% | [3] -28.1% | [4] -19.9% | [5] -21.7% | [6] -63.2%

ClCC1CCCO1 (stereo unspecified)
inactive: [1] 23.1% | [2] 12.6% | [3] 31.1% | [4] 3.35% | [5] 24.9% | [6] 25.6%

CC1(C2=CCCCC2)CCC(=O)NC1=O (stereo unspecified)
inactive: [1] -6.35% | [2] 10.6% | [3] 0.2% | [4] 35.2% | [5] 14.1% | [6] 28.8%

O=C(O)C(NCCNC(C(=O)O)c1ccccc1)c1ccccc1 (stereo unspecified)
inactive: [1] 24.2% | [2] 6.7% | [3] 19% | [4] 38.6% | [5] 15.2% | [6] 3.4%

NNC(=O)C(=O)NN
inactive: [1] -24% | [2] -16.4% | [3] -1.85% | [4] -27.7% | [5] -1.75% | [6] -20.6%

CC(=O)NC(Cc1ccccc1)C(=O)Nc1ccccc1C (stereo unspecified)
inactive: [1] 9.1% | [2] -18.3% | [3] 14.8% | [4] 10.6% | [5] 7.75% | [6] 7.35%

COc1cc(CC/C(C)=N/O)ccc1OCc1ccccc1
inactive: [1] -13.1% | [2] -21.2% | [3] 0.7% | [4] -39.6% | [5] 9.65% | [6] -22.8%
